# Laboratory results from PubChem BioAssay (EPA / NIEHS).
# Active and inactive are the calls of the source. How the source made its calls: active means hit-call score of the fitted dose curve at least 0.9, where 1 is the maximum; inactive means score below 0.9.
# Test: APR_HepG2_p53Act_1hr: Apredica 1-hour HepG2 Assay for p53 Activation (AID 2282671)
# Conditions: high-content imaging, actives raise or lower the signal
# Summary of the method: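 HepG2 cells treated 1 h with compound at 0.39–200 uM (10 concentrations, duplicate) in 0.5% DMSO. Formaldehyde-fixed, permeabilised cells immunostained for p53 with Hoechst 33342; high-content imaging, bidirectional fit versus DMSO.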
row,SMILES,outcome
1,CON(C)C(=O)Nc1ccc(Cl)c(Cl)c1,inactive
2,CCCCC(CC)COC(=O)c1ccccc1C(=O)OCC(CC)CCCC (configuration not stated),inactive
3,COc1ccc(C(c2ccc(OC)cc2)C(Cl)(Cl)Cl)cc1,inactive
4,C=CC1(C)OC(=O)N(c2cc(Cl)cc(Cl)c2)C1=O (configuration not stated),inactive
5,CC1=C(C(=O)Nc2ccccc2)SCCO1,inactive
6,COc1nc(C)nc(NC(=O)NS(=O)(=O)c2ccccc2CCC(F)(F)F)n1,inactive
7,N#Cc1cc(Br)c(O)c(Br)c1,inactive
8,CS/C(C)=N/OC(=O)N(C)SN(C)C(=O)O/N=C(\C)SC,inactive
9,CNC(=O)ON=CC(C)(C)SC,inactive
10,Fc1ccc(Oc2ccnc3cc(Cl)cc(Cl)c23)cc1,inactive
11,CC(C)C1(C)N=C(c2nc3ccccc3cc2C(=O)O)NC1=O (configuration not stated),inactive
12,O=C(O)COc1nc(Cl)c(Cl)cc1Cl,inactive
13,N#Cc1nn(-c2c(Cl)cc(C(F)(F)F)cc2Cl)c(N)c1S(=O)C(F)(F)F (configuration not stated),inactive

# Test: APR_HepG2_MitoticArrest_1hr: Apredica 1-hour HepG2 Assay for Mitotic Arrest (AID 2282672)
# Conditions: high-content imaging, actives raise or lower the signal
# Summary of the method: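 HepG2 cells exposed 1 hr to compounds at 0.39–200 uM (0.5% v/v DMSO final), then fixed in 3.7% formaldehyde and immunostained for phospho-histone H3 with Hoechst 33342. Mitotic arrest scored by automated fluorescence imaging, fitted bidirectionally versus DMSO.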
row,SMILES,outcome
1,CON(C)C(=O)Nc1ccc(Cl)c(Cl)c1,inactive
2,CCON=C(CC)C1=C(O)CC(c2c(C)cc(C)cc2C)CC1=O (configuration not stated),inactive
3,CCCCNC(=O)n1c(NC(=O)OC)nc2ccccc21,inactive
4,C=CC1(C)OC(=O)N(c2cc(Cl)cc(Cl)c2)C1=O (configuration not stated),inactive
5,CC1=C(C(=O)Nc2ccccc2)SCCO1,inactive
6,O=C(Nc1ccccc1)Nc1ccnc(Cl)c1,inactive
7,CCOC(=O)CC(SP(=S)(OC)OC)C(=O)OCC (configuration not stated),inactive
8,CC(C)C1(C)N=C(c2nc3ccccc3cc2C(=O)O)NC1=O (configuration not stated),inactive
9,C=CCC1=C(C)[C@@H](OC(=O)[C@@H]2[C@@H](C=C(C)C)C2(C)C)CC1=O,inactive
10,CCc1nn(C)c(C(=O)NCc2ccc(C(C)(C)C)cc2)c1Cl,inactive
11,Cc1c(F)c(F)c(COC(=O)C2C(/C=C(\Cl)C(F)(F)F)C2(C)C)c(F)c1F (configuration not stated),inactive

# Test: APR_HepG2_P-H2AX_1hr: Apredica 1-hour HepG2 Assay for H2AX Phosphorylation (AID 2282673)
# Conditions: high-content imaging, actives raise or lower the signal
# Summary of the method: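 HepG2 dosed 1 hr at 0.39-200 uM (0.5% DMSO final), duplicate. Fixed in 3.7% formaldehyde, Triton permeabilized, immunostained for phospho-histone H2A.x (1:200) with Hoechst 33342; ArrayScan 20x imaging, bidirectional fit vs DMSO.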
SMILES,outcome,AC50
N#CC(CCc1ccc(Cl)cc1)(Cn1cncn1)c1ccccc1 (configuration not stated),inactive,–
CCCCNC(=O)n1c(NC(=O)OC)nc2ccccc21,inactive,–
CCCN(CCC)c1c([N+](=O)[O-])cc(S(N)(=O)=O)cc1[N+](=O)[O-],–,88.7 µM (active)
CCc1nn(C)c(C(=O)NCc2ccc(C(C)(C)C)cc2)c1Cl,inactive,–
Cc1c(F)c(F)c(COC(=O)C2C(/C=C(\Cl)C(F)(F)F)C2(C)C)c(F)c1F (configuration not stated),inactive,–
C#CCOS(=O)OC1CCCCC1Oc1ccc(C(C)(C)C)cc1 (configuration not stated),inactive,–

# Test: APR_HepG2_MitoMass_1hr: Apredica 1-hour HepG2 Assay for Mitochondrial Mass (AID 2282674)
# Conditions: high-content imaging, actives raise or lower the signal
# Summary of the method: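 HepG2 cells dosed 1 hr with 0.39-200 uM compound (0.5% DMSO), duplicate wells. Mitochondria stained with 250 nM MitoTracker Red CMXRos for 30 min before formaldehyde fixation, imaged at 20x by ArrayScan; bidirectional fit versus DMSO.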
row,SMILES,outcome
1,N#CC(CCc1ccc(Cl)cc1)(Cn1cncn1)c1ccccc1 (configuration not stated),inactive
2,CO/C=C(/C(=O)OC)c1ccccc1Oc1cc(Oc2ccccc2C#N)ncn1,inactive
3,CON(C)C(=O)Nc1ccc(Cl)c(Cl)c1,inactive
4,CCON=C(CC)C1=C(O)CC(c2c(C)cc(C)cc2C)CC1=O (configuration not stated),inactive
5,CCCCC(CC)COC(=O)c1ccccc1C(=O)OCC(CC)CCCC (configuration not stated),inactive
6,COc1ccc(C(c2ccc(OC)cc2)C(Cl)(Cl)Cl)cc1,inactive
7,CCCCNC(=O)n1c(NC(=O)OC)nc2ccccc21,inactive
8,C=CC1(C)OC(=O)N(c2cc(Cl)cc(Cl)c2)C1=O (configuration not stated),inactive
9,CC1=C(C(=O)Nc2ccccc2)SCCO1,inactive
10,COc1nc(C)nc(NC(=O)NS(=O)(=O)c2ccccc2CCC(F)(F)F)n1,inactive
11,N#Cc1cc(Br)c(O)c(Br)c1,inactive
12,CS/C(C)=N/OC(=O)N(C)SN(C)C(=O)O/N=C(\C)SC,inactive
13,CNC(=O)ON=CC(C)(C)SC,inactive
14,Fc1ccc(Oc2ccnc3cc(Cl)cc(Cl)c23)cc1,inactive
15,O=C(Nc1ccccc1)Nc1ccnc(Cl)c1,inactive
16,CCOC(=O)CC(SP(=S)(OC)OC)C(=O)OCC (configuration not stated),inactive
17,CC(C)C1(C)N=C(c2nc3ccccc3cc2C(=O)O)NC1=O (configuration not stated),inactive
18,CC(Oc1ccc(Cl)cc1Cl)C(=O)O (configuration not stated),inactive
19,O=C(O)COc1nc(Cl)c(Cl)cc1Cl,inactive
20,CCCN(CCC)c1c([N+](=O)[O-])cc(S(N)(=O)=O)cc1[N+](=O)[O-],inactive
21,O=C(O)c1nc(Cl)ccc1Cl,inactive
22,C=CCC1=C(C)[C@@H](OC(=O)[C@@H]2[C@@H](C=C(C)C)C2(C)C)CC1=O,inactive
23,CCc1nn(C)c(C(=O)NCc2ccc(C(C)(C)C)cc2)c1Cl,inactive
24,Cc1c(F)c(F)c(COC(=O)C2C(/C=C(\Cl)C(F)(F)F)C2(C)C)c(F)c1F (configuration not stated),inactive
25,N#Cc1nn(-c2c(Cl)cc(C(F)(F)F)cc2Cl)c(N)c1S(=O)C(F)(F)F (configuration not stated),inactive
26,C#CCOS(=O)OC1CCCCC1Oc1ccc(C(C)(C)C)cc1 (configuration not stated),inactive

# Test: APR_HepG2_MitoMembPot_1hr: Apredica 1-hour HepG2 Assay for Mitochondrial Membrane Potential (AID 2282675)
# Conditions: imaging, actives raise or lower the signal
# Summary of the method: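 HepG2 cells dosed 1 hour with 0.39–200 uM compound in duplicate, 0.5% DMSO final. MitoTracker Red CMXRos (250 nM, 30 min) loaded before formaldehyde fixation; fluorescence quantified by high-content imaging, bidirectional fitting versus DMSO.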
SMILES,outcome,AC50
N#CC(CCc1ccc(Cl)cc1)(Cn1cncn1)c1ccccc1 (configuration not stated),inactive,–
CO/C=C(/C(=O)OC)c1ccccc1Oc1cc(Oc2ccccc2C#N)ncn1,inactive,–
CON(C)C(=O)Nc1ccc(Cl)c(Cl)c1,inactive,–
CCON=C(CC)C1=C(O)CC(c2c(C)cc(C)cc2C)CC1=O (configuration not stated),inactive,–
CCCCC(CC)COC(=O)c1ccccc1C(=O)OCC(CC)CCCC (configuration not stated),inactive,–
COc1ccc(C(c2ccc(OC)cc2)C(Cl)(Cl)Cl)cc1,–,100 µM (active)
CCCCNC(=O)n1c(NC(=O)OC)nc2ccccc21,inactive,–
C=CC1(C)OC(=O)N(c2cc(Cl)cc(Cl)c2)C1=O (configuration not stated),inactive,–
CC1=C(C(=O)Nc2ccccc2)SCCO1,inactive,–
COc1nc(C)nc(NC(=O)NS(=O)(=O)c2ccccc2CCC(F)(F)F)n1,inactive,–
N#Cc1cc(Br)c(O)c(Br)c1,inactive,–
CS/C(C)=N/OC(=O)N(C)SN(C)C(=O)O/N=C(\C)SC,inactive,–
CNC(=O)ON=CC(C)(C)SC,inactive,–
Fc1ccc(Oc2ccnc3cc(Cl)cc(Cl)c23)cc1,inactive,–
O=C(Nc1ccccc1)Nc1ccnc(Cl)c1,–,99.5 µM (active)
CCOC(=O)CC(SP(=S)(OC)OC)C(=O)OCC (configuration not stated),inactive,–
CC(C)C1(C)N=C(c2nc3ccccc3cc2C(=O)O)NC1=O (configuration not stated),inactive,–
CC(Oc1ccc(Cl)cc1Cl)C(=O)O (configuration not stated),inactive,–
O=C(O)COc1nc(Cl)c(Cl)cc1Cl,inactive,–
CCCN(CCC)c1c([N+](=O)[O-])cc(S(N)(=O)=O)cc1[N+](=O)[O-],inactive,–
O=C(O)c1nc(Cl)ccc1Cl,inactive,–
C=CCC1=C(C)[C@@H](OC(=O)[C@@H]2[C@@H](C=C(C)C)C2(C)C)CC1=O,–,109 µM (active)
CCc1nn(C)c(C(=O)NCc2ccc(C(C)(C)C)cc2)c1Cl,inactive,–
Cc1c(F)c(F)c(COC(=O)C2C(/C=C(\Cl)C(F)(F)F)C2(C)C)c(F)c1F (configuration not stated),inactive,–
N#Cc1nn(-c2c(Cl)cc(C(F)(F)F)cc2Cl)c(N)c1S(=O)C(F)(F)F (configuration not stated),–,54.4 µM (active)
C#CCOS(=O)OC1CCCCC1Oc1ccc(C(C)(C)C)cc1 (configuration not stated),–,82.3 µM (active)
